Source: PubChem
An excerpt weighted towards active compounds, which were near 8% of everything screened.
HT1080 IDH1KD tx: HT-1080 IDH1 knockdown cell toxicity (counter line) | HT-1080 IDH1 knockdown viability, ATP luminescence, 48 h | Potency, µM (series often up to 46.1 µM), for inactives: top-dose activity, negative = toxicity, actives largely listed as cytotoxic | actives 2% (n = 360,000) | AID 686971;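 further: 0% = DMSO wells and -100% = cell-free medium wells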
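Cytotoxicity counter-line: IDH1KD HT-1080, 48 h, CellTiter-Glo. Curves classed by r2, magnitude and activity.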
HT1080NT lethal: kills 2HG-producing HT-1080-NT fibrosarcoma cells; AID 686970; HT-1080-NT fibrosarcoma viability, CellTiter-Glo ATP luminescence, 48 h; actives 1.6% (n = 360,000); Potency, µM (titrated, usually from 46.1 µM), without a hit: at the highest dose activity, negative = less viability, actives largely listed as cytotoxic;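 further: NT is the 2HG producing partner of a matched IDH1 knockdown line; 0% = DMSO-treated cells and -100% = media-only wells without cells; nearly all actives have a fitted effect of over 55% in size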
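Viability of the 2HG-overproducing fibrosarcoma line after 48 hours of compound exposure at 37 degrees C was determined by luminescence with CellTiter-Glo, and concentration-effect curves were then fitted and categorized.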
MCF10A rerep: DNA re-replication induction in MCF 10a cells; Potency, µM (titrated, usually from 46.1 µM), without a hit: at the top dose activity, positive = re-replication, actives largely listed as activators; actives 2.9% (n = 350,000); MCF 10A DNA re-replication, Hoechst nuclear intensity, 48 h; AID 624296; further: % of control where 0% means no effect; nearly all actives have a fitted effect of over 50% in size
SW480 rereplic: inducers of DNA re-replication in SW480 colon cancer cells; SW480 DNA re-replication, Hoechst DNA content imaging, 48 h; Potency, µM (titrated, usually from 46.1 µM), for inactives: top-dose re-replication activation, actives largely listed as activators; actives 1.8% (n = 340,000); further: % of control where 0% means no effect; nearly all actives have a fitted effect of over 55% in size
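Per well, 250 cells were exposed to pinned compound for 48 hr. Nuclear DNA was visualised with Hoechst (40 min, 37 C) and total object intensity recorded by fluorescence scanning.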
KB-V1 cytotox: KB-V1 MDR subline cytotoxicity; KB-V1 MDR cells viability, CellTiter-Glo, 72 h; Potency, µM (highest dose often 46.1 µM), most hits filed as cytotoxic; actives 3.4% (n = 400,000); AID 1347076; further: on the % scale 0 is the no-effect control and ±100 the full control effect; nearly all actives have a fitted effect of over 60% in size
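qHTS viability screen in drug-selected KB-V1 MDR cells: 72 h compound treatment at 37 degrees C, ATP luminescence end point.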
KB-3-1 tox: KB-3-1 parental cell cytotoxicity; KB-3-1 viability, CellTiter-Glo ATP luminescence, 72 h; Potency, µM (highest dose often 46.1 µM), usual class: cytotoxic; actives 1.4% (n = 400,000); further: on the % scale 0 is the no-effect control and ±100 the full control effect; nearly all actives have a fitted effect of over 60% in size
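Cytotoxicity in the drug-sensitive parental line KB-3-1 was scored as loss of CellTiter-Glo luminescence following 72 h incubation with compound. Values come from curve fitting of normalized concentration-response data.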
* = called active by the depositor; [ ] = remark or other dose. The call rests on the fitted dose curve; in most records, active means well fitted curve in the direction sought with a large enough effect; inconclusive means small, poorly fitted or top-dose-only effect, or another doubt; inactive means no such curve, though single readings can be large; an effect the other way counts as inactive or inconclusive. Potency means the concentration at half of the fitted maximal effect.

For COCCOC(=O)c1[nH]c2c(c1C)C(=O)CC(c1ccco1)C2 (stereo not given) the results were HT1080 IDH1KD tx 1.64µM*, HT1080NT lethal 2.31µM*, MCF10A rerep 8.2µM*, SW480 rereplic 1.03µM*, KB-V1 cytotox 1.16µM* and KB-3-1 tox 1.16µM*.
For Cn1cc([N+](=O)[O-])c(C(=O)Nc2ccc(-c3nc4ccccc4o3)cc2)n1 the results were HT1080 IDH1KD tx inconclusive, HT1080NT lethal inconclusive, MCF10A rerep 3.66µM*, SW480 rereplic inconclusive, KB-V1 cytotox 11.6µM* and KB-3-1 tox 18.4µM*.
CC(C)(C)c1cnnn1-c1ccc(C=O)cc1 was read as HT1080 IDH1KD tx inconclusive, HT1080NT lethal -4.8%[9.24 µM], MCF10A rerep 0.1%, SW480 rereplic -1.1%, KB-V1 cytotox inactive and KB-3-1 tox inactive.
Screening Cc1ccc(CNC(=O)Nc2cc(C(=O)NCc3cccc(F)c3)ccc2N2CCCC2)cc1 returned KB-V1 cytotox inactive and KB-3-1 tox inconclusive.
For Cn1nc(CC(=O)NC2CCCCCCCCCCC2)c2ccccc2c1=O the results were HT1080 IDH1KD tx -0.2%, HT1080NT lethal -16.1%, MCF10A rerep 6.0%, SW480 rereplic -3.8%, KB-V1 cytotox inactive and KB-3-1 tox inconclusive.
`CCOc1ccc(-c2c(C)nn3c(C)c(C(=O)NCCc4ccc(C)cc4)cnc23)cc1OCC` gave KB-V1 cytotox inactive and KB-3-1 tox inactive.
For CN(C)C(CNC(=O)c1cccc(S(=O)(=O)NCc2ccccc2)c1)c1ccccc1 (stereo not given) the results were HT1080 IDH1KD tx -3.4%, HT1080NT lethal -15.3%, MCF10A rerep inconclusive, SW480 rereplic 6.51µM*, KB-V1 cytotox inactive and KB-3-1 tox inactive.
`Cc1ccc(S(=O)(=O)N2CCCC(C(=O)NC3CCCC3)C2)cc1Cl` (stereo not given) gave HT1080 IDH1KD tx -3.4%, HT1080NT lethal -9.4%, MCF10A rerep 1.4%, SW480 rereplic -5.9%, KB-V1 cytotox 13µM* and KB-3-1 tox inconclusive.
`CC(=O)NC(=O)c1ccc(-c2ccc(Cl)cc2)o1` gave HT1080 IDH1KD tx 19.9%, HT1080NT lethal 24.2%, MCF10A rerep -0.9%, SW480 rereplic -13.4%, KB-V1 cytotox 8.2µM* and KB-3-1 tox inconclusive.
CC(=O)Nc1cc(-c2ccc(N3CCN(C)CC3)cc2)cn2c(-c3ccccc3)cnc12 was read as HT1080 IDH1KD tx 20.6µM*, HT1080NT lethal inconclusive, KB-V1 cytotox inactive and KB-3-1 tox inactive.
Cc1cccc(NC(=O)CSc2ncc3c(n2)-c2ccccc2N(Cc2ccc(F)cc2)S3(=O)=O)c1C was read as KB-V1 cytotox inactive and KB-3-1 tox inactive.
COc1ccc([C@H]2CC(=O)C=C(c3cc(Cl)ccc3C)C2)cc1 was read as HT1080 IDH1KD tx -9.9%, HT1080NT lethal -13.7%, MCF10A rerep inconclusive, SW480 rereplic 4.2%, KB-V1 cytotox inactive and KB-3-1 tox inactive.
For COc1ccc(Cl)cc1NS(=O)(=O)c1c(C)nc2scc(C)n2c1=O the results were KB-V1 cytotox inactive and KB-3-1 tox inactive.
COc1ccc(-c2noc(CSc3nnc(CCc4ccccc4)n3-c3ccccc3)n2)cc1OC was read as HT1080 IDH1KD tx inconclusive, HT1080NT lethal inconclusive, MCF10A rerep inconclusive, SW480 rereplic 23.9%, KB-V1 cytotox 23.1µM* and KB-3-1 tox inactive.
`CCOC(=O)COc1ccc2c3c(c(=O)oc2c1C)CCC3` gave HT1080 IDH1KD tx 3.4%, HT1080NT lethal 19.9%, MCF10A rerep inconclusive, SW480 rereplic -2.6%[9.22 µM], KB-V1 cytotox inactive and KB-3-1 tox inactive.
